Compound activity (PubChem)
This is a sample that favours compounds with a hit; in the whole collection about 6% have one here.
D3 ag = agonists of human D3 dopamine receptor. 410,000 compounds, 0.58% hits. D3R DiscoveRx beta-arrestin cells, luminescence, 90 min. max activation, %. P35462; in the data active = max activation above about 30%
Target sequence (P35462 whole entry, looked up): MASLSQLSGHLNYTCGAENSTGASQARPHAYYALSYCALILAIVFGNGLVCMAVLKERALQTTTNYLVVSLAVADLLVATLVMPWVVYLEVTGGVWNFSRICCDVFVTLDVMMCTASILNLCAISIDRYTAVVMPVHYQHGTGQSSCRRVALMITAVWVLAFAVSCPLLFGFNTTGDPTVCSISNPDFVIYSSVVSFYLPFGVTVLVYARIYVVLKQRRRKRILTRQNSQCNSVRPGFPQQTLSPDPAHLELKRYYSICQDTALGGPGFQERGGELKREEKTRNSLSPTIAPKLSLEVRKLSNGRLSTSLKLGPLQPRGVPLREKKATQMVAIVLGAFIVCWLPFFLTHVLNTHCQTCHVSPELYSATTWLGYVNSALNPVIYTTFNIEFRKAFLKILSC
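Cells at 1500/well, incubated overnight, then treated with pinned compounds (dopamine as control) for 90 min at 37 degrees C. DiscoveRx reagent added for 30 - 60 minutes at room temperature; luminescence read.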
D3 antag = D3 dopamine receptor (human) antagonism; P35462; D3R cells, DiscoveRx beta-arrestin luminescence, antagonist mode; stronger effect = lower value; max response, negative = inhibition, %; 360,000 compounds, 2.5% hits; AID 652054; in the data active = max response below about -50%
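Cells expressing the human receptor were seeded at 1500 cells/well, incubated overnight at 37 degrees C in 5% CO2, then exposed to library compounds with dopamine controls for 90 minutes at 37 degrees C before luminescent detection.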
D1 agonist = agonists of human D1 dopamine receptor; P21728; 360,000 compounds, 1% hits; HEK293 T-REx D1 cells, calcium flux, agonist mode; activation, % at 2 µM; in the data active = activation above about 30%
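Inducible HEK293 T-REx D1 cells, force-coupled to calcium signalling, were plated at 4000 cells/well with tetracycline and held overnight at 30 C. After no-wash calcium dye loading, compound-evoked calcium rise over 180 s flagged agonists.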
D1 PAM = human D1 dopamine receptor positive modulation | HEK293 TREx D1 cells, calcium flux, dopamine EC20 potentiation | potentiation, % at 10 µM | 360,000 compounds, 0.036% hits; in the data active = potentiation above about 30%
D1 antagonist = antagonists of human D1 dopamine receptor; P21728; HEK293 TREx D1 cells, calcium flux, dopamine EC80; stronger effect = lower value; activity change, negative = inhibition, % at 10 µM; 360,000 compounds, 3.2% hits; AID 504652; in the data active = activity change below about -30%
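After overnight tetracycline induction at 30 C, force-coupled D1 HEK293 cells took up a no-wash calcium dye at room temperature. Compounds were added and monitored 180 s, and the response to EC80 dopamine was then recorded.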
Hits are given with their value; 0 = inactive; ? = inconclusive; - = not tested or not shown; ! = not active in a repeat.

SMILES	D3 ag	D3 antag	D1 agonist	D1 PAM	D1 antagonist
COc1ccccc1P(=O)(Cc1ccccc1)c1ccccc1 (stereo not drawn)	0	0	0	0	0
COC1CC(N)C2OC(c3ccccc3)OCC2O1 (stereo not drawn)	0	0	-	-	-
O=C(N1CCc2cc([S+](=O)([O-])N3CCN([S+](=O)([O-])c4c(F)cccc4F)CC3)ccc2C1)C(F)(F)F	-	-	0	0	0
O=C(O)CCCN1C(=O)C(=O)/C(=C(/O)c2ccccc2)C1/C=C/c1ccccc1 (stereo not drawn)	0	0	0	0	-31
Cc1cccc(CSc2nc3ccncc3n2CC(=O)Nc2cc(C)cc(C)c2)c1	0	-54.6	0	0	0
CCCSc1nsc(NC(=O)C(c2ccccc2)c2ccccc2)n1	0	-71	0	0	0
CCCC(=O)N1CCC1(C)C(=O)NS(=O)(=O)c1cccc(C)c1 (stereo not drawn)	92.5	0	-	-	-
Cc1cc(Br)ccc1OCCN1CCCC1	0	-69	0	0	0
Cn1c(=O)n(Cc2ccccc2Cl)c2ccccc21	0	0	0	0	0
COc1ccc(-c2cc3onc(-c4c(Cl)cccc4Cl)c3c(=O)n2C)cc1	0	0	0	0	-33
c1ccc(OCCCN2CCCC2)cc1	0	?	0	0	0
CC(Oc1ccc(Cl)cc1Cl)C(=O)NC1CCSC1=O (stereo not drawn)	0	-75.5	0	0	0
CCCOc1ccc(CNC(=O)C2CCN(C(=O)N3CCOc4ccccc43)CC2)cc1	0	0	0	0	-32
O=C(CC1(O)C(=O)Nc2ccccc21)c1ccccc1O (stereo not drawn)	0	0	0	0	0
NC(=O)COCCN1CCN(C(c2ccccc2)c2ccc(Cl)cc2)CC1 (stereo not drawn)	0	-	-	-	-
CN(C)S(=O)(=O)c1ccc(-c2csc(N/N=C/c3ccc(O)cc3)n2)cc1	35	0	0	0	0
Cn1c(=O)c2c(ncn2CCO)n(C)c1=O	0	0	0	0	0
COc1ccc(C(CNC(=O)c2oc3ccc(F)cc3c2C)N2CCCCC2)cc1 (stereo not drawn)	0	-104	0	0	0
CCCCn1c2ccccc2c2nnc(SCC(=O)Nc3ccc(NC(C)=O)cc3)nc21	0	-	0	0	0
Cc1cc(O)c(NC(=O)c2cc([N+](=O)[O-])ccc2Cl)cc1C	0	0	0	0	0
Cn1c(NCCCCO)nc2c1c(=O)n(Cc1ccc(Cl)cc1)c(=O)n2C	0	-	0	0	-33.1
CC1Cn2cc(C(=O)Nc3cccc(C(F)(F)F)c3)c(=O)c3c(Cl)ccc(c32)O1 (stereo not drawn)	0	-	0	0	0
CCOc1ccc(NC(=O)NC(CC)Cn2nnc3ccccc3c2=O)cc1 (stereo not drawn)	0	-	0	0	0
Cc1cc(O)c(C(=O)/C=C/c2ccc(Cl)cc2)c(=O)o1	0	0	0	0	0
Clc1cccc(Cl)c1CSc1nnc(-c2sccc2-n2cccc2)o1	0	0	50	0	0
SMILES	D3 ag	D3 antag	D1 agonist	D1 PAM	D1 antagonist
Nc1c(C(=O)c2ccc(Cl)cc2)sc2nsc(SCCN3CCOCC3)c12	0	0	102.6	0	0
CCS(=O)(=O)c1ncc(Cl)c(C(=O)Nc2c(C(=O)c3ccc(C)cc3)oc3ccccc23)n1	0	-	0	0	0
CCN1CCN(C(=O)Cn2c(=O)sc3ccccc32)CC1	0	-98.1	0	0	0
CCOc1ccc(/C=C2\SC(=S)N(CCC(=O)O)C2=O)cc1	0	0	0	0	0
CC(=O)c1ccc(N2CCN(S(=O)(=O)c3ccc4[nH]c5c(c4c3)CCCC5)CC2)cc1	0	-	0	0	0
COC(=O)[C@]1(C)N[C@H](CN(C)C(=O)Nc2ccc(OC)cc2)[C@@H]2C(=O)N(Cc3ccccc3)C(=O)[C@@H]21	34	0	-	-	-
Cc1ccc(CNC(=O)C2CCC(=O)N2CCc2ccccc2)cc1 (stereo not drawn)	0	-57	0	0	0
O=C(CC1(CC(=O)N2CCOCC2)CCCC1)Nc1ccc(F)cc1	0	0	-	-	-
O=c1[nH]cnc2c([N+](=O)[O-])cccc12	0	-80	0	0	0
